# PubChem BioAssay (Tox21)
# Records with an inconclusive call do not appear. Values without a mark were called inactive. Active and inactive are the calls of the source. Calls come from the whole dose curve; as a rule, active = well fitted cell-killing curve with a large enough effect in the repeat runs; inconclusive = weak or mixed curves, or effect the other way; inactive = flat fitted curve, though single readings scatter.
# Assay: qHTS assay to identify small molecule agonists of the estrogen receptor beta (ER-beta) signaling pathway - cell viability counter screen (AID 1259380); note: nearly all actives have a fitted effect of over 30% in size
# Settings: ER-beta-bla HEK293T viability, CellTiter-Glo luminescence, 16 h; series mostly up to 92.4 µM; activity change, negative = cytotoxicity: at the top concentration
# From the text: National Center for Advancing Translational Sciences [NCATS]
# NIH Chemical Genomics Center [NCGC]
# U.S. Environmental Protection Agency [EPA]
# National Institutes of Environmental Health Sciences [NIEHS]
# National Toxicology Program [NTP]
# U.S. Food and Drug Administration [FDA]
# Estrogen receptor (ER), a nuclear hormone receptor, plays an important role in development, metabolic homeostasis and reproduction. Two subtypes of ER, ER-alpha and ER-beta, have similar expression patterns with some uniqueness in both types. Endocrine disrupting chemicals (EDCs) and their interactions with steroid hormone receptors like ER causes disruption of normal endocrine function. To identify the compounds that activate ER signaling, an ER beta-UAS-bla GripTite cell line (Life Technologies, Madison, WI, USA) containing a beta-lactamase reporter gene under the control of an UAS response element was used to screen Tox21 10K compound library. The cytotoxicity of the Tox21 compound library against the ER-beta-bla cell line was tested in parallel by measuring the cell viability using CellTiter-Glo assay in the same wells.
# Tox21 Assay Protocol Summary:
# ER-beta-UAS-bla HEK293T cells were dispensed at 2,000 cells/5 uL of assay medium containing 2% charcoal stripped FBS per well into black wall/clear-bottom 1536-well plates using a Multidrop Combi (ThermoFisher Scientific, Waltham, MA) dispenser. After the assay plates were incubated at a 37C and 5% CO2 for 6 hr, 23 nL of compounds dissolved in DMSO, positive controls or DMSO only was transferred to the assay plate by a Pintool station (Kalypsys, San Diego, CA). The plates were incubated at 37C and 5% CO2 for 16 hr. Then 1 uL of LiveBLAzerTM B/G FRET substrate was added using a BioRAPTR FRD (Flying Reagent Dispenser, Aurora Discovery, San Diego, CA) and then the plates were incubated at room temperature for 2 hours, and fluorescence intensity was measured by an Envision plate reader (PerkinElmer, Shelton, CT). For cell viability readout that measures cytotoxicity, 4 uL/well of CellTiter-Glo reagent was added into the assay plates using a FRD. After 30 min incubation at room temperature, the luminescence intensity in the plates was measured using a ViewLux (PerkinElmer) plate reader.
# % is set by controls: 0 for no effect and ±100 for the full control effect.
Structure (SMILES),"activity change, negative = cytotoxicity",Potency
O=C(O)COc1nn(Cc2ccccc2)c2ccccc12,6.19% [at 42.5 µM],
C1OCOCO1,0.431%,
CCCCOCCOCCOCc1cc2c(cc1CCC)OCO2,1.45% [at 42.5 µM],
O=C(O)c1ccccc1OP(=O)(O)O,-0.123% [at 42.5 µM],
c1ccc([C@H]2CN3CCSC3=N2)cc1,-9.32% [at 42.5 µM],
N#Cc1ccc(C2CCCc3cncn32)cc1 (stereo not given),-7.84% [at 42.5 µM],
C/C=C(\C)C#N,-0.766%,
CCC=O,9.92%,
COC(=O)CCSCCC(=O)OC,-0.455%,
C=C(C)C(=O)OCCCCCCCC(C)C,1.74%,
C[C@@H]1CCN(C(=O)[C@H](CCCN=C(N)N)NS(=O)(=O)c2cccc3c2NC[C@H](C)C3)[C@@H](C(=O)O)C1,9.43% [at 42.5 µM],
C[C@H]1C[C@@H](O)CC(C)(C)C1,6.1%,
CC(C)NCC(O)c1ccc(NS(C)(=O)=O)cc1 (stereo not given),2.11%,
CN1N=C(C(N)=O)CCC1=O,0.36% [at 42.5 µM],
CCCCCOC(=O)CCCCC,4.87%,
CCO/C([O-])=N/c1c[n+](N2CCOCC2)no1,9.99% [at 42.5 µM],
CCCC(=O)O[C@]1(C(=O)CO)CC[C@H]2[C@@H]3CCC4=CC(=O)CC[C@]4(C)[C@H]3[C@@H](O)C[C@@]21C,1.05% [at 42.5 µM],
CCCCCSCCCCC,8.3%,
CC(C)CCCC(C)N (stereo not given),9.64% [at 42.5 µM],
COCCc1ccc(OCC(O)CNC(C)C)cc1 (stereo not given),,inactive

Structure (SMILES),"activity change, negative = cytotoxicity",Potency
CN(C)CCCSc1ccccc1NC(=O)/C=C/c1ccccc1,2.9% [at 42.5 µM],
O=C[C@H](O)[C@@H](O)[C@H](O)[C@H](O)CO,15.6%,
CC(C)NCCCC1(C(N)=O)c2ccccc2-c2ccccc21,4.7% [at 42.5 µM],
CCCc1cc(C(N)=S)ccn1,0.865% [at 42.5 µM],
CC(C)CNCC(C)C,0.412%,
N=c1nc(N2CCCCC2)cc(N)n1O,6.89% [at 42.5 µM],
NC(=O)c1cn(Cc2c(F)cccc2F)nn1,0.184% [at 42.5 µM],
C1CN(CCOCCN2CCOCC2)CCO1,1.22%,
CCOC(=O)CC(C)=O,2.7%,
Nc1nc2c(ncn2COC(CO)CO)c(=O)[nH]1,12.3% [at 42.5 µM],
NC(CSCC(=O)O)C(=O)O (stereo not given),-0.119% [at 42.5 µM],
COC(=O)c1c(Cl)c(Cl)c(C(=O)OC)c(Cl)c1Cl,2.97%,
CS(=O)(=O)O,0.966%,
CN1CCC(=C2c3ccccc3CC(=O)c3sccc32)CC1,1.23% [at 42.5 µM],
CCCCC(CC)COC(=O)c1ccccc1O (stereo not given),-1.01% [at 42.5 µM],
NCCc1cnc[nH]1,2.86% [at 42.5 µM],
O=c1[nH]c(=O)n([C@H]2C[C@H](O)[C@@H](CO)O2)cc1I,1.58% [at 42.5 µM],
CCOC(C)(C)C,1.11%,
CN1CCCC1,7.02%,
CC(C)(O)C#CC(C)(C)O,13%,
